PubChem BioAssay (Tox21)
Inconclusive results are not listed. The source made the active and inactive calls. Calls come from the whole dose curve; as a rule, active = well fitted curve in the direction sought with a large enough effect in the repeat runs; inconclusive = weak or mixed curves; inactive = no such curve, though single readings can be large; an effect the other way counts as inactive or inconclusive.

Experiments:
[1] = A CellTox Green Cytotoxicity Assay to monitor cytotoxicity in HEK293 cells - 40 hour (AID 1224871); note: nearly all actives have a fitted effect of over 45% in size
In short: (§1)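 Real-time, in one plate: 600 HEK293 cells/well with dead-cell DNA dye, pinned compound after 5 h, 37 C incubation over 40 h; viable cells give no appreciable fluorescence.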

[2] = qHTS RealTime-Glo MT Cell Viability Assay in HEK293 cells - 16 hour (AID 1224872); note: top concentration of the series differs between compounds; nearly all actives have a fitted effect of over 50% in size
In short: (§2)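 Cells + reagent dispensed (600 cells/well, HEK293) → 5 h at 37 C/5% CO2 → 23 nL compound in DMSO pinned → 40 h at 37 C → luminescence read at 0, 8, 16, 24, 32, 40 h.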

[3] = qHTS RealTime-Glo MT Cell Viability Assay in HepG2 cells - 8 hour (AID 1224873); note: nearly all actives have a fitted effect of over 55% in size
In short: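 HepG2 cells (600/well) mixed with RealTime-Glo MT reagent, settled 5 h at 37 C/5% CO2 before compound addition. Nonlytic NanoLuc luminescence from viable-cell prosubstrate reduction read repeatedly during 40 h treatment at 37 C.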

[4] = qHTS RealTime-Glo MT Cell Viability Assay in HEK293 cells - 40 hour (AID 1224874); details: RealTime-Glo luminescence; max response: stronger effect = lower value; note: nearly all actives have a fitted effect of over 50% in size
In short: (§3)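 Kinetic, non-lysing viability readout. Seed HEK293 (600/well) with reagent, incubate 5 h at 37 C/5% CO2, pin 23 nL compound in DMSO, incubate at 37 C, read luminescence at 0, 8, 16, 24, 32, 40 h.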

[5] = A CellTox Green Cytotoxicity Assay to monitor cytotoxicity in HEK293 cells - 24 hour (AID 1224875); note: series mostly up to about 77 µM; nearly all actives have a fitted effect of over 45% in size
In short: as §1

[6] = A CellTox Green Cytotoxicity Assay to monitor cytotoxicity in HepG2 cells - 16 hour (AID 1224876); note: nearly all actives have a fitted effect of over 45% in size
In short: (§4)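 Cytotoxicity was tracked as dead-cell DNA fluorescence in HepG2 cells treated with test compounds at 37 C; each time-point value comes from one kinetic series spanning 0, 8, 16, 24, 32 and 40 h.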

[7] = qHTS RealTime-Glo MT Cell Viability Assay in HepG2 cells - 32 hour (AID 1224877); note: nearly all actives have a fitted effect of over 55% in size
In short: (§5)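 Real-time, nonlytic viability: 600 HepG2 cells/well mixed with NanoLuc enzyme plus prosubstrate; 5 h settle, compound (DMSO) added by pintool; luminescence monitored over 40 h at 37 C.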

[8] = A CellTox Green Cytotoxicity Assay to monitor cytotoxicity in HepG2 cells - 24 hour (AID 1224878); note: nearly all actives have a fitted effect of over 45% in size
In short: as §4

[9] = A CellTox Green Cytotoxicity Assay to monitor cytotoxicity in HepG2 cells - 40 hour (AID 1224879); note: nearly all actives have a fitted effect of over 40% in size
In short: as §4

[10] = qHTS RealTime-Glo MT Cell Viability Assay in HEK293 cells - 0 hour (AID 1224880)
In short: as §3

[11] = A CellTox Green Cytotoxicity Assay to monitor cytotoxicity in HEK293 cells - 32 hour (AID 1224881); note: nearly all actives have a fitted effect of over 40% in size
In short: as §1

[12] = A CellTox Green Cytotoxicity Assay to monitor cytotoxicity in HepG2 cells - 0 hour (AID 1224882); note: nearly all actives have a fitted effect of over 35% in size
In short: as §4

[13] = A CellTox Green Cytotoxicity Assay to monitor cytotoxicity in HEK293 cells - 8 hour (AID 1224884); note: nearly all actives have a fitted effect of over 35% in size
In short: as §1

[14] = qHTS RealTime-Glo MT Cell Viability Assay in HepG2 cells - 16 hour (AID 1224885); note: nearly all actives have a fitted effect of over 50% in size
In short: as §5

[15] = qHTS RealTime-Glo MT Cell Viability Assay in HEK293 cells - 24 hour (AID 1224886); note: top concentration of the series differs between compounds; nearly all actives have a fitted effect of over 50% in size
In short: as §2

[16] = qHTS RealTime-Glo MT Cell Viability Assay in HEK293 cells - 8 hour (AID 1224887)
In short: as §3

[17] = A CellTox Green Cytotoxicity Assay to monitor cytotoxicity in HEK293 cells - 16 hour (AID 1224888); note: nearly all actives have a fitted effect of over 35% in size
In short: as §1

[18] = qHTS RealTime-Glo MT Cell Viability Assay in HepG2 cells - 0 hour (AID 1224889); note: nearly all actives have a fitted effect of over 50% in size
In short: as §5

[19] = A CellTox Green Cytotoxicity Assay to monitor cytotoxicity in HepG2 cells - 8 hour (AID 1224890); note: nearly all actives have a fitted effect of over 45% in size
In short: as §4

[20] = A CellTox Green Cytotoxicity Assay to monitor cytotoxicity in HepG2 cells - 32 hour (AID 1224883); note: nearly all actives have a fitted effect of over 50% in size
In short: as §4
% is set by controls: 0 for no effect and ±100 for the full control effect.

CCCCCCCCC(=O)OCC(C)OC(=O)CCCCCCCC (configuration not stated)
inactive: Potency [1] | Potency [2] | outcome [3] | max response [4] 0.14% | Potency [5] | Potency [6] | Potency [7] | Potency [8] | Potency [9] | Potency [10] | Potency [11] | Potency [12] | Potency [13] | outcome [14] | Potency [15] | Potency [16] | Potency [17] | Potency [18] | Potency [19]

CCc1c(C)[nH]c2c1C(=O)C(CN1CCOCC1)CC2 (configuration not stated)
inactive: Potency [1] | Potency [2] | outcome [3] | max response [4] 2.91% | Potency [5] | Potency [6] | Potency [7] | Potency [8] | Potency [9] | Potency [10] | Potency [11] | Potency [12] | Potency [13] | outcome [14] | Potency [15] | Potency [16] | Potency [17] | Potency [18] | Potency [19]

O=C(O)c1cccnc1Nc1cccc(C(F)(F)F)c1
inactive: Potency [1] | Potency [2] | outcome [3] | max response [4] -4.24% | Potency [5] | Potency [6] | Potency [7] | Potency [8] | Potency [9] | Potency [10] | Potency [11] | Potency [12] | Potency [13] | outcome [14] | Potency [15] | Potency [16] | Potency [17] | Potency [18] | Potency [19]

O=C(O)c1ccc2c(c1)nc(C(=O)NC1CCN(C3CC3)CC1)n2Cc1cc(-c2ccc(Cl)s2)on1
inactive: cytotoxicity increase [1] -0.224% [at 15.8 µM] | activity change, negative = cytotoxicity [2] 7.22% [at 15.8 µM] | viability change, negative = cytotoxic [3] -2.47% [at 15.8 µM] | max response [4] -1.71% | activity change [5] 1.12% [at 15.8 µM, stronger effect = higher value] | cytotoxicity increase [6] -9.11% [at 15.8 µM] | activity change, negative = cytotoxic [7] -3.33% [at 15.8 µM] | cytotoxicity [8] -2.25% [at 15.8 µM] | cytotoxicity increase [9] -6.87% [at 15.8 µM] | activity change, negative = cytotoxicity [10] -5.93% [at 15.8 µM] | cytotoxicity increase [11] 1.64% [at 15.8 µM] | cytotoxicity [12] -4.38% [at 15.8 µM] | cytotoxicity increase [13] -5.24% [at 15.8 µM] | activity change, negative = cytotoxic [14] -5.36% [at 15.8 µM] | activity change, negative = cytotoxicity [15] 0.501% [at 15.8 µM] | activity change, negative = cytotoxicity [16] 8.44% [at 15.8 µM] | activity change [17] 0.74% [at 15.8 µM, stronger effect = higher value] | activity change, negative = cytotoxicity [18] -12.8% [at 15.8 µM] | cytotoxicity increase [19] 1.82% [at 15.8 µM]

O=C(O)c1cc(C(=O)O)cc([N+](=O)[O-])c1
inactive: Potency [1] | Potency [2] | outcome [3] | max response [4] 8.3% | Potency [5] | Potency [6] | Potency [7] | Potency [8] | Potency [9] | Potency [10] | Potency [11] | Potency [12] | Potency [13] | outcome [14] | Potency [15] | Potency [16] | Potency [17] | Potency [18] | Potency [19]

CC(=O)Oc1cccc2c1C(=O)c1c(OC(C)=O)cc(C(=O)O)cc1C2=O
inactive: Potency [1] | Potency [2] | outcome [3] | max response [4] -10.8% | Potency [5] | Potency [6] | Potency [7] | Potency [8] | Potency [9] | Potency [10] | Potency [11] | Potency [12] | Potency [20] | Potency [13] | outcome [14] | Potency [15] | Potency [16] | Potency [18] | Potency [19]

Cc1nc(C)c(C)nc1C
inactive: Potency [1] | Potency [2] | outcome [3] | max response [4] -5.51% | Potency [5] | Potency [6] | Potency [7] | Potency [8] | Potency [9] | Potency [10] | Potency [11] | Potency [12] | Potency [20] | Potency [13] | outcome [14] | Potency [15] | Potency [16] | Potency [18] | Potency [19]

Cc1ccc(Cl)c(OCC(O)CNC(C)(C)C)c1 (configuration not stated)
inactive: Potency [1] | Potency [2] | outcome [3] | max response [4] 1.75% | Potency [5] | Potency [6] | Potency [7] | Potency [8] | Potency [9] | Potency [10] | Potency [11] | Potency [12] | Potency [20] | Potency [13] | outcome [14] | Potency [15] | Potency [16] | Potency [18] | Potency [19]

CC[C@H](NC(C)C)[C@H](O)c1ccc(O)c2[nH]c(=O)ccc12
inactive: Potency [1] | Potency [2] | outcome [3] | max response [4] 5.21% | Potency [5] | Potency [6] | Potency [7] | Potency [8] | Potency [9] | Potency [10] | Potency [11] | Potency [12] | Potency [13] | outcome [14] | Potency [15] | Potency [16] | Potency [17] | Potency [18] | Potency [19]

Cc1cccc(C)c1NC(=O)CN1CCCC1
inactive: Potency [1] | Potency [2] | outcome [3] | max response [4] 8.7% | Potency [5] | Potency [6] | Potency [7] | Potency [8] | Potency [9] | Potency [10] | Potency [11] | Potency [12] | Potency [20] | Potency [13] | outcome [14] | Potency [15] | Potency [16] | Potency [18] | Potency [19]

C[C@@H](O)[C@H]1C(=O)N2C(C(=O)O)=C(S[C@@H]3CN[C@H](CNS(N)(=O)=O)C3)[C@H](C)[C@H]12
inactive: Potency [1] | Potency [2] | outcome [3] | max response [4] 2.56% | Potency [5] | Potency [6] | Potency [7] | Potency [8] | Potency [9] | Potency [10] | Potency [11] | Potency [12] | Potency [13] | outcome [14] | Potency [15] | Potency [16] | Potency [17] | Potency [18] | Potency [19]

CC1(C)C(=O)NC(=O)N1CO
inactive: Potency [1] | Potency [2] | outcome [3] | max response [4] 9.14% | Potency [5] | Potency [6] | Potency [7] | Potency [8] | Potency [9] | Potency [10] | Potency [11] | Potency [12] | Potency [13] | outcome [14] | Potency [15] | Potency [16] | Potency [17] | Potency [18] | Potency [19]

CO[C@@H]1[C@@H](O[C@@H]2O[C@H](C)[C@@H](O[C@H]3C[C@@](C)(O)[C@@H](O)[C@H](C)O3)[C@H](N(C)C)[C@H]2O)[C@@H](CC=O)C[C@@H](C)[C@@H](O[C@@H]2CC[C@H](N(C)C)[C@@H](C)O2)/C=C/C=C/C[C@@H](C)OC(=O)C[C@H]1OC(C)=O
inactive: Potency [1] | Potency [2] | outcome [3] | max response [4] 1.04% | Potency [5] | Potency [6] | Potency [7] | Potency [8] | Potency [9] | Potency [10] | Potency [11] | Potency [12] | Potency [20] | Potency [13] | outcome [14] | Potency [15] | Potency [16] | Potency [18] | Potency [19]
